About 79,000 compounds went through this panel and 15% of them were active in at least one assay; those are over-represented in the sample as a whole. Calls of active or inactive are those of the source. No stated cut-off is given here; in the data, active means growth inhibition above about 70%; inactive means the rest.
Experiments:
[1] = NCI Yeast Anticancer Drug Screen. Data for the mlh1 strain (AID 171);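 further: 0% = growth of vehicle-treated control cultures of the same strain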; settings: S. cerevisiae mlh1 strain growth inhibition, active compounds read high
In short: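 Yeast carrying a defined genetic alteration in DNA damage repair or cell cycle control were exposed to test compounds. Growth inhibition was measured relative to vehicle-treated controls.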

[2] = NCI Yeast Anticancer Drug Screen. Data for the sgs1 strain (AID 173);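 further: 0% = growth of vehicle-only control cultures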; settings: S. cerevisiae sgs1 mutant, active compounds read high
In short: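 Yeast mutant strains carrying defined defects in DNA damage repair or cell cycle control were exposed to test compounds. Growth inhibition was scored against vehicle-treated controls.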

[3] = NCI Yeast Anticancer Drug Screen. Data for the mlh1 rad18 strain (AID 175); settings: S. cerevisiae mlh1 rad18 strain growth inhibition, active compounds read high
In short: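 Growth inhibition of the yeast strain was measured after compound exposure and expressed relative to vehicle-treated controls. The strain carries defined defects in DNA damage repair.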

[4] = NCI Yeast Anticancer Drug Screen. Data for the rad52 strain (AID 147);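 further: 0% = growth of vehicle-treated control cultures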; settings: S. cerevisiae rad52 mutant growth inhibition, active compounds read high
In short: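 Yeast strain carrying a DNA damage repair alteration was exposed to test compounds. Growth inhibition was measured relative to vehicle-treated controls.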

[5] = NCI Yeast Anticancer Drug Screen. Data for the wt1 strain (AID 149);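 further: 0% = growth of vehicle-treated wt1 cultures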; settings: S. cerevisiae wt1 strain (SPY 50644) growth inhibition, active compounds read high
In short: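 Measured: growth of wt1 yeast under compound versus vehicle treatment, reported as inhibition.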

[6] = NCI Yeast Anticancer Drug Screen. Data for the rad50EPP+ strain (AID 151);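 further: 0% = growth of vehicle-treated control cultures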; settings: S. cerevisiae rad50 mutant strain, active compounds read high
In short: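 Yeast strain carrying rad50 alteration (rad50EPP+) exposed to compounds; growth inhibition measured relative to vehicle-treated controls.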

[7] = NCI Yeast Anticancer Drug Screen. Data for the mgt1 strain (AID 153); settings: S. cerevisiae mgt1 mutant growth inhibition, active compounds read high
In short: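 Yeast mgt1 strain (DNA repair/cell-cycle alteration panel) exposed to compounds; growth inhibition measured relative to vehicle-treated controls.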

[8] = NCI Yeast Anticancer Drug Screen. Data for the rad50 strain (AID 155);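 further: 0% = growth of vehicle-only cultures of the same strain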; settings: S. cerevisiae rad50 strain growth inhibition, active compounds read high
In short: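 Growth of the mutant yeast was measured after compound exposure and referenced to vehicle-treated cultures.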

[9] = NCI Yeast Anticancer Drug Screen. Data for the mec2-1 strain (AID 157); settings: S. cerevisiae mec2-1 strain, active compounds read high
In short: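 mec2-1 yeast strain, carrying an alteration in DNA damage repair or cell cycle control, was exposed to compounds; growth inhibition was measured relative to vehicle-treated controls.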

[10] = NCI Yeast Anticancer Drug Screen. Data for the rad14 strain (AID 159);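 further: 0% = growth of vehicle-treated control cultures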; settings: S. cerevisiae rad14 strain growth inhibition, active compounds read high
In short: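 Here, inhibition of yeast growth was measured after compound exposure, using a strain with a genetic defect in DNA damage repair and vehicle-treated cultures as the reference.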

[11] = NCI Yeast Anticancer Drug Screen. Data for the sgs1 mgt1 strain (AID 161);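 further: 0% = growth of cultures given vehicle only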; settings: S. cerevisiae sgs1 mgt1 strain, active compounds read high
In short: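 Yeast cells carrying a defined DNA-repair defect were exposed to test compounds. Growth inhibition was measured relative to vehicle-treated controls.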

[12] = NCI Yeast Anticancer Drug Screen. Data for the cln2 rad14 strain (AID 165);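 further: 0% = growth equal to vehicle treated cultures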; settings: S. cerevisiae cln2 rad14 strain, active compounds read high
In short: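 Yeast carrying cln2 and rad14 alterations (cell cycle control and DNA damage repair) were exposed to compounds. Growth inhibition was measured against vehicle-treated controls.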

[13] = NCI Yeast Anticancer Drug Screen. Data for the bub3 strain (AID 167); settings: S. cerevisiae bub3 mutant strain, active compounds read high
In short: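 Whole-cell yeast assay. The mutant strain was incubated with compounds, and growth inhibition was determined by comparison with vehicle-treated cells.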

[14] = NCI Yeast Anticancer Drug Screen. Data for the wt2 strain (AID 169);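 further: 0% = growth of vehicle-treated yeast cultures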; settings: S. cerevisiae wt2 strain growth inhibition, active compounds read high
In short: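 Yeast cells were exposed to test compounds, and growth inhibition was measured relative to vehicle-treated controls.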

[15] = NCI Yeast Anticancer Drug Screen. Data for the rad18 strain (AID 177); settings: S. cerevisiae rad18 mutant growth inhibition, active compounds read high
In short: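 Yeast carrying a defined DNA damage repair alteration were exposed to compounds. Growth inhibition was expressed relative to vehicle-treated controls.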

[16] = at 5.0 µM (retest, dose inferred, filed as 0.5)
[17] = at 50.0 µM (retest, dose inferred, filed as 5.0)

Measured: growth inhibition

CC(=O)Oc1ccc2c(c1)Cc1cc(N=C3C=CC(=O)O3)ccc1-2
inactive: [1]; at 1.2 µM 18% | [1]; at 3.7 µM 51% | [2]; at 1.2 µM 17% | [2]; at 3.7 µM 56% | [3]; [16] 62%
active: [1]; at 11.0 µM 98% | [1]; at 33.0 µM 99% | [1]; at 100.0 µM 97% | [2]; at 11.0 µM 99% | [2]; at 33.0 µM 99% | [2]; at 100.0 µM 96% | [3]; [17] 99% | [3]; at 50.0 µM 85%

O=C(O)C1OC1(c1cccc(Cl)c1)c1ccccc1Cl (centres undefined)
active: [4]; at 100.0 µM 91% | [5]; at 100.0 µM 93% | [7]; at 100.0 µM 95% | [8]; at 50.0 µM 90.1% | [8]; at 100.0 µM 88% | [9]; at 50.0 µM 92% | [9]; at 100.0 µM 94% | [10]; at 33.0 µM 75% | [10]; at 100.0 µM 91% | [11]; [17] 93% | [11]; at 50.0 µM 93.1% | [12]; [17] 96% | [12]; at 50.0 µM 90.7% | [13]; at 33.0 µM 70% | [13]; [17] 95% | [13]; at 50.0 µM 89.9% | [13]; at 100.0 µM 92% | [14]; at 100.0 µM 93% | [1]; at 100.0 µM 90% | [2]; at 100.0 µM 90% | [3]; at 50.0 µM 90.5% | [15]; at 100.0 µM 90%
inactive: [4]; at 1.2 µM -9% | [4]; at 3.7 µM -8% | [4]; at 11.0 µM 13% | [4]; at 33.0 µM 56% | [5]; at 1.2 µM -18% | [5]; at 3.7 µM -15% | [5]; at 11.0 µM -15% | [5]; at 33.0 µM 41% | [6]; at 1.2 µM 0% | [6]; at 3.7 µM 9% | [6]; at 11.0 µM 12% | [6]; at 33.0 µM 25% | [6]; at 100.0 µM 36% | [7]; at 1.2 µM 17% | [7]; at 3.7 µM 16% | [7]; at 11.0 µM 28% | [7]; at 33.0 µM 67% | [8]; at 1.2 µM 1% | [8]; at 3.7 µM 7% | [8]; [16] 43% | [8]; at 11.0 µM 12% | [8]; at 33.0 µM 48% | [8]; [17] 59% | [9]; at 1.2 µM -6% | [9]; at 3.7 µM -13% | [9]; [16] 57% | [9]; at 11.0 µM 2% | [9]; at 33.0 µM 58% | [9]; [17] 61% | [10]; at 1.2 µM -19% | [10]; at 3.7 µM -12% | [10]; at 11.0 µM -11% | [11]; [16] -12% | [12]; [16] 54% | [13]; at 1.2 µM 0% | [13]; at 3.7 µM -5% | [13]; [16] 30% | [13]; at 11.0 µM 9% | [14]; at 1.2 µM -35% | [14]; at 3.7 µM -20% | [14]; at 11.0 µM -18% | [14]; at 33.0 µM 26% | [1]; at 1.2 µM -26% | [1]; at 3.7 µM -25% | [1]; at 11.0 µM -10% | [1]; at 33.0 µM 37% | [2]; at 1.2 µM -13% | [2]; at 3.7 µM -5% | [2]; at 11.0 µM 1% | [2]; at 33.0 µM 51% | [3]; [16] 47% | [3]; [17] 53% | [15]; at 1.2 µM -6% | [15]; at 3.7 µM -16% | [15]; at 11.0 µM 3% | [15]; at 33.0 µM 57%

COc1ccc(O)c(/C=N\Nc2ccccc2)c1
inactive: [4]; at 1.2 µM -10% | [4]; at 3.7 µM -11% | [4]; at 11.0 µM -3% | [4]; at 33.0 µM 54% | [4]; at 100.0 µM 55% | [5]; at 1.2 µM -1% | [5]; at 3.7 µM 5% | [5]; at 11.0 µM 11% | [5]; at 33.0 µM 12% | [5]; at 100.0 µM 33% | [6]; at 1.2 µM -8% | [6]; at 3.7 µM -18% | [6]; at 11.0 µM 13% | [6]; at 33.0 µM 50% | [7]; at 1.2 µM -6% | [7]; at 3.7 µM -7% | [7]; at 11.0 µM -6% | [7]; at 33.0 µM -6% | [7]; at 100.0 µM 36% | [8]; at 1.2 µM -14% | [8]; at 3.7 µM -9% | [8]; [16] -124% | [8]; at 11.0 µM -4% | [8]; at 33.0 µM 25% | [9]; at 1.2 µM -6% | [9]; at 3.7 µM -5% | [9]; [16] -52% | [9]; at 11.0 µM -5% | [9]; at 33.0 µM -5% | [9]; [17] -12% | [9]; at 100.0 µM -2% | [10]; at 1.2 µM 0% | [10]; at 3.7 µM -1% | [10]; at 11.0 µM 5% | [10]; at 33.0 µM 30% | [11]; [16] -64% | [11]; [17] -22% | [12]; [16] -61% | [12]; [17] -19% | [13]; at 1.2 µM -9% | [13]; at 3.7 µM -9% | [13]; [16] -73% | [13]; at 11.0 µM -9% | [13]; at 33.0 µM 6% | [13]; [17] -4% | [13]; at 100.0 µM 49% | [14]; at 1.2 µM 3% | [14]; at 3.7 µM 8% | [14]; at 11.0 µM 21% | [14]; at 33.0 µM 51% | [1]; at 1.2 µM -13% | [1]; at 3.7 µM -8% | [1]; at 11.0 µM -7% | [1]; at 33.0 µM -2% | [2]; at 1.2 µM -13% | [2]; at 3.7 µM -9% | [2]; at 11.0 µM 11% | [2]; at 33.0 µM 39% | [3]; [16] -132% | [3]; [17] 13% | [15]; at 1.2 µM -9% | [15]; at 3.7 µM -8% | [15]; at 11.0 µM -2% | [15]; at 33.0 µM 14% | [15]; at 100.0 µM 54%
active: [6]; at 100.0 µM 70% | [8]; [17] 71% | [8]; at 50.0 µM 99.4% | [8]; at 100.0 µM 73% | [9]; at 50.0 µM 99.3% | [10]; at 100.0 µM 94% | [11]; at 50.0 µM 98.8% | [12]; at 50.0 µM 99% | [13]; at 50.0 µM 98.9% | [14]; at 100.0 µM 96% | [1]; at 100.0 µM 74% | [2]; at 100.0 µM 94% | [3]; at 50.0 µM 98.5%
